Consider eight molecules from PubChem BioAssay (NCI).

What all share (experiment): NCI-60 one-dose screen, 48 h (100 = growth as untreated, 0 = no growth, -100 = all killed)
Conditions in all cases: 10 µM unless noted

The subject of test [1] is NCI-H23 lung.
Test [2] deals with NCI-H322M lung.
Test [3] has as its system HOP-62 NSCLC.
For test [4], the system named is NCI-H460 lung.
In test [5] the test system is HOP-92 NSCLC.
Test [6] concerns NCI-H522 lung.
The test system of test [7] is A549/ATCC NSCLC.
The test system of test [8] is 786-0 renal.
Test [9] relates to DU-145 prostate.
Test [10] relates to K-562 leukemia.
For test [11], the system named is MALME-3M melanoma.
For test [12], the system named is MDA-MB-231 breast.
The test system of test [13] is RXF 393 renal.
The subject of test [14] is SF-268 CNS.
The subject of test [15] is SF-295 CNS.
In test [16] the test system is SF-539 CNS.
In test [17] the test system is UACC-257 melanoma.
Test [18] concerns M14 melanoma.
In test [19] the test system is HCT-15 colon.

Molecules are shown by their SMILES. Compounds without any hit were thinned out: in the full panel of roughly 83,000, 20% have a hit.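 Note: values are percent growth. 100 is the growth of untreated cells, values between 100 and 0 indicate rising inhibition; between -100 and 0 indicates cell death.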 Values without a mark were called inactive. Activity calls are given as the source filed them. Rule for the calls: active = growth percent below 10; inactive = the rest.

As for `Cn1cc(-c2ccc3ncc(-c4ccc(CC(=O)Nc5cc(C(C)(C)C)no5)cc4)nc3c2)cn1`, the growth was 36.6% in test [1]; 20.6% in test [2]; 42.5% in test [3]; 22.8% in [4]; 46.3% in test [5]; 41.6% in test [6]. In addition, the growth in [7] was 33.7%; in test [8], 39.2%; in test [9], 34.3%; in test [10], 22.5%; in [11] it was 25%; in test [12] it was 28.7%. The growth in [13] is 32.3%; in test [14] it was 36%; in [15], 47.2%; in test [16] it was 27.3%; in [17], 61.2%; in test [18], 34.6%. For the same molecule, in test [19], the growth was 16.3%.

For the molecule `CC(=O)c1ccc(Nc2nc(NCCO)nc(Nc3ccc(Cl)cc3)n2)cc1`, the growth in [1] was 99.1%; in [2], 97.1%; in test [3], 100%; in test [4], 93.6%; in test [5], 86.4%; in [6], 81.2%. Also, the growth is 85.6% in [7]; 104% in test [8]; 94.8% in test [9]; 78% in test [10]; 93.5% in test [11]; 82.5% in test [12]. Besides, the growth in [13] is 67.2%; in [14], 91.9%; in test [15], 97.8%; in test [16], 87.2%; in test [17] it was 88.4%; in [18], 114%. The growth in test [19] is 73.9%.

For the molecule `Cc1ccc2c(n1)C(=O)C(Oc1ccc(Br)cc1)=CC2=O`, the growth in [1] is 94.5%; in test [2], 99.6%; in test [3], 116%; in test [4], 99.1%; in test [5], 108%; in test [6], -27% (active). The growth in [7] is 100%; in [8], 104%; in test [9] it was 110%; in test [10] it was 77%; in test [11], 115%; in test [12] it was 91.1%. Further, the growth in test [13] is 104%; in test [14], 88.4%; in test [15], 103%; in test [16], 104%; in test [17], 106%; in test [18] it was 94.9%. The growth in [19] is 84.7%.

Take `CNCCNc1nc2ccccc2c2c(=O)c3cc(F)ccc3sc12`: the growth in [1] is 90.9%; in [2], 42.4%; in test [3], 46%; in test [4] it was -65.8% (active); in test [5], 19.2%; in test [6], 33.8%. In addition, the growth in [7] is -56.3% (active); in test [8], 42.5%; in test [9], 12%; in [10] it was -47.1% (active); in test [11], 68.1%; in test [12], 19.5%. Further, the growth was 62% in test [13]; 44.3% in [14]; 95.2% in test [15]; 71.6% in test [16]; 54.4% in [17]; 1.91% (active) in test [18]. Further, the growth in test [19] was 13.6%.

Consider `CCCCN1CCN(c2ccc3nc(-c4ccc5nc(-c6ccc(OC)c(OC)c6)[nH]c5c4)[nH]c3c2)CC1`, for which the growth was -66.1% (active) in test [1]; 10.1% in [2]; -1.2% (active) in test [3]; -35% (active) in test [4]; 60.7% in [5]; -36.8% (active) in [6]. Moreover, the growth is 28.4% in test [7]; -85.9% (active) in test [8]; 2.42% (active) in test [9]; -15.5% (active) in test [10]; -62.3% (active) in [11]; -38.1% (active) in test [12]. For the same molecule, the growth in test [13] is -98.5% (active); in test [14], 20.7%; in test [15] it was 10.6%; in [16] it was -81.9% (active); in test [17] it was -3.47% (active); in test [18] it was -52.5% (active). Further, the growth in test [19] was 46.1%.

For `C[C@@H](C(=O)NCCCC#Cc1cnc(Nc2ccc(C#N)cc2)nc1NC1CC1)N(C)C(=O)/C=C/CN(C)C`, the growth is 22.8% in test [1]; 63% in [2]; 44.2% in [3]; 15.3% in test [4]; 107% in [5]; 59.1% in test [6]. Further, the growth in test [7] was 32.8%; in test [8], 39.8%; in [9], 38.4%; in test [10] it was 14.1%; in test [11], 22.5%; in [12], 77.8%. Further, the growth in test [13] was -1.36% (active); in test [14], 48.4%; in test [15], 25.9%; in test [16], 9.99% (active); in test [17], 40.2%; in [18], 26.7%. In [19], the growth is 29.9%.

For `Cn1c(/C=C(\C#N)c2ccccc2)nc2c(N3CCOCC3)nc(Cl)nc21`, the growth is 17.5% in test [1]; 65.9% in [2]; 38% in [3]; 18.1% in [4]; -75.6% (active) in [5]; -57.5% (active) in test [6]. Further, the growth in test [7] was 30.4%; in test [8], -71.4% (active); in [9], -72.4% (active); in test [10] it was -13.8% (active); in test [11], -51.2% (active); in [12], -80.3% (active). Moreover, the growth in test [13] was -86.3% (active); in test [14] it was -66.2% (active); in test [15], 85.1%; in [16] it was -88% (active); in [17], -61.5% (active); in test [18], -62.5% (active). In addition, in [19], the growth was -66.8% (active).

With `CCCN1CCN(c2ccc3nc(-c4ccc5nc(-c6cc(OC)ccc6OC)[nH]c5c4)[nH]c3c2)CC1`, the growth is 103% in test [1]; 115% in test [2]; 117% in test [3]; 100% in test [4]; 110% in test [5]; 113% in test [6]. Moreover, the growth is 115% in [7]; 101% in [8]; 114% in test [9]; -45.3% (active) in test [10]; 139% in test [11]; 107% in test [12]. For the same molecule, the growth was 93.3% in test [13]; 106% in [14]; 104% in test [15]; 96.2% in [16]; 110% in test [17]; 111% in [18]. Also, the growth in [19] was 62.1%.
